Measured values as given in paper PMC5700166.

Key:
[1] = biological target: T1, GST-Nv-NF-kB (Ser allele) (Nematostella vectensis, UniProt A7UNT2 2-411); assay: protein-binding microarray (PBM); PBM: ~300 nM protein, 6 mM HEPES pH 7.8, 80 mM KCl, 0.5 mM EDTA, 0.5 mM EGTA, 6% glycerol, 35 ng/ul poly-dIdC, 1% milk, 1 h, room temperature; Ap Aiptasia and Nv Nematostella (sea anemones) / Co Capsaspora / Aq Amphimedon (sponge) / Dm Drosophila / Hu human; RHD is the Rel homology domain; high values mean tight binding; conditions: dsDNA, one strand shown
T1 sequence: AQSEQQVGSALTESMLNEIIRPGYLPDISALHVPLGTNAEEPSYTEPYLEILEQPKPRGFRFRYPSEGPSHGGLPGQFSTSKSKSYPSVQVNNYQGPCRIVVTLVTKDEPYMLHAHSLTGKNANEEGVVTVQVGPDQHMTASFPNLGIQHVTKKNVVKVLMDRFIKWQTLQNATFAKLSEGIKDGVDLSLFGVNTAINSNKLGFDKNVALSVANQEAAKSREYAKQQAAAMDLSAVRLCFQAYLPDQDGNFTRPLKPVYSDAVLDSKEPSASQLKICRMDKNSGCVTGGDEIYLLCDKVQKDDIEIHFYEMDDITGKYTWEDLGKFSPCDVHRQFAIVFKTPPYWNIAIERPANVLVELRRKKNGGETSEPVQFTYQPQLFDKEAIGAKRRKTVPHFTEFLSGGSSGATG

GST-Hu-p50 = GST-Hu-p50 (Homo sapiens, UniProt P19838 7-356); assay: as above; conditions: dsDNA, one strand shown
Chain of GST-Hu-p50 (P19838 7-356): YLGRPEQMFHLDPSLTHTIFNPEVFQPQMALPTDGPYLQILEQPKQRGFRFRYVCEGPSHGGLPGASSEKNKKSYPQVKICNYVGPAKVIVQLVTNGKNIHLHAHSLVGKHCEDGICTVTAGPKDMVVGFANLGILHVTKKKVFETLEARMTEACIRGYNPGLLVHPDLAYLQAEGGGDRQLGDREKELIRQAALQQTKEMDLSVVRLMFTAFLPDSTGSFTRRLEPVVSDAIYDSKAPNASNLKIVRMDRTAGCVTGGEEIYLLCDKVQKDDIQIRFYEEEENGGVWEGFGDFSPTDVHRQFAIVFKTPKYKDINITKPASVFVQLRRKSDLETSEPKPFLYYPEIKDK

Sequence: CCGATTAACATCAGGGGGCATTATGATGTTAATCGGGTCTTGATTCGCTTGACGCTGCTG
- binding signal [1]: 3.29 z-score
- binding signal (GST-Hu-p50): 4.09 z-score

Sequence: CCGATTAACATCAGGCCGTCCCCTGATGTTAATCGGGTCTTGATTCGCTTGACGCTGCTG
- binding signal [1]: 3.43 z-score
- binding signal (GST-Hu-p50): 3.86 z-score

Sequence: CCGATTAACATCAAAAAGGGAAATGATGTTAATCGGGTCTTGATTCGCTTGACGCTGCTG
- binding signal [1]: 6.22 z-score
- binding signal (GST-Hu-p50): 3.72 z-score

Sequence: CCGATTAACATCAGGCACCCCCCTGATGTTAATCGGGTCTTGATTCGCTTGACGCTGCTG
- binding signal [1]: 3.18 z-score
- binding signal (GST-Hu-p50): 4.38 z-score

Sequence: CCGATTAACATCAGGAAGTCCCATGATGTTAATCGGGTCTTGATTCGCTTGACGCTGCTG
- binding signal [1]: 4.19 z-score
- binding signal (GST-Hu-p50): 4.09 z-score

Sequence: CCGATTAACATCAGGGAGTTCCATGATGTTAATCGGGTCTTGATTCGCTTGACGCTGCTG
- binding signal [1]: 2.53 z-score
- binding signal (GST-Hu-p50): 2.54 z-score

Sequence: CCGATTAACATCAGGGAATCAGATGATGTTAATCGGGTCTTGATTCGCTTGACGCTGCTG
- binding signal [1]: 2.02 z-score
- binding signal (GST-Hu-p50): 1.19 z-score

Sequence: CCGATTAACATCAGGGGAATGACTGATGTTAATCGGGTCTTGATTCGCTTGACGCTGCTG
- binding signal [1]: 6.22 z-score
- binding signal (GST-Hu-p50): 4.83 z-score

Sequence: CCGATTAACATCAGGGAAAGGAATGATGTTAATCGGGTCTTGATTCGCTTGACGCTGCTG
- binding signal [1]: 2.07 z-score
- binding signal (GST-Hu-p50): 1.29 z-score

Sequence: CCGATTAACATCAGGGACCTCCCTGATGTTAATCGGGTCTTGATTCGCTTGACGCTGCTG
- binding signal [1]: 1.67 z-score
- binding signal (GST-Hu-p50): 3.27 z-score

Sequence: CCGATTAACATCACTCCCTAAAATGATGTTAATCGGGTCTTGATTCGCTTGACGCTGCTG
- binding signal [1]: 1.75 z-score
- binding signal (GST-Hu-p50): 2.32 z-score

Sequence: CCGATTAACATCAAATCTTTCCCTGATGTTAATCGGGTCTTGATTCGCTTGACGCTGCTG
- binding signal [1]: 6.25 z-score
- binding signal (GST-Hu-p50): 3.68 z-score

Sequence: CCGATTAACATCACTACTTTCCCTGATGTTAATCGGGTCTTGATTCGCTTGACGCTGCTG
- binding signal [1]: 5.24 z-score
- binding signal (GST-Hu-p50): 3.06 z-score

Sequence: CCGATTAACATCAGGAGTTTACCTGATGTTAATCGGGTCTTGATTCGCTTGACGCTGCTG
- binding signal [1]: 2.03 z-score
- binding signal (GST-Hu-p50): 1.4 z-score

Sequence: CCGATTAACATCATGGGGACGACTGATGTTAATCGGGTCTTGATTCGCTTGACGCTGCTG
- binding signal [1]: 2.44 z-score
- binding signal (GST-Hu-p50): 2.41 z-score

Sequence: CCGATTAACATCAAAAACACCCCTGATGTTAATCGGGTCTTGATTCGCTTGACGCTGCTG
- binding signal [1]: 3.89 z-score
- binding signal (GST-Hu-p50): 4.99 z-score

Sequence: CCGATTAACATCAAATTTCCCGCTGATGTTAATCGGGTCTTGATTCGCTTGACGCTGCTG
- binding signal [1]: 4.85 z-score
- binding signal (GST-Hu-p50): 3.98 z-score

Sequence: CCGATTAACATCACCGGAATTCCTGATGTTAATCGGGTCTTGATTCGCTTGACGCTGCTG
- binding signal [1]: 1.56 z-score
- binding signal (GST-Hu-p50): 2.71 z-score

Sequence: CCGATTAACATCAAGCGTTTCCCTGATGTTAATCGGGTCTTGATTCGCTTGACGCTGCTG
- binding signal [1]: 3.6 z-score
- binding signal (GST-Hu-p50): 1.47 z-score

Sequence: CCGATTAACATCAGGACTACCCCTGATGTTAATCGGGTCTTGATTCGCTTGACGCTGCTG
- binding signal [1]: 1.61 z-score
- binding signal (GST-Hu-p50): 3.02 z-score

Sequence: CCGATTAACATCAGAATCTCCCATGATGTTAATCGGGTCTTGATTCGCTTGACGCTGCTG
- binding signal [1]: 1.67 z-score
- binding signal (GST-Hu-p50): 2.18 z-score

Sequence: CCGATTAACATCAGGTATTTTTATGATGTTAATCGGGTCTTGATTCGCTTGACGCTGCTG
- binding signal [1]: 3.43 z-score
- binding signal (GST-Hu-p50): 3.11 z-score

Sequence: CCGATTAACATCACACATTTCCCTGATGTTAATCGGGTCTTGATTCGCTTGACGCTGCTG
- binding signal [1]: 4.87 z-score
- binding signal (GST-Hu-p50): 3.2 z-score

Sequence: CCGATTAACATCAGGGGCTGTACTGATGTTAATCGGGTCTTGATTCGCTTGACGCTGCTG
- binding signal [1]: 2.32 z-score
- binding signal (GST-Hu-p50): 3.36 z-score

Sequence: CCGATTAACATCAGGCGATTCCCTGATGTTAATCGGGTCTTGATTCGCTTGACGCTGCTG
- binding signal [1]: 2.44 z-score
- binding signal (GST-Hu-p50): 1.92 z-score

Sequence: CCGATTAACATCAGGGAAAACACTGATGTTAATCGGGTCTTGATTCGCTTGACGCTGCTG
- binding signal [1]: 5.79 z-score
- binding signal (GST-Hu-p50): 4.24 z-score

Sequence: CCGATTAACATCAGGGAAATATATGATGTTAATCGGGTCTTGATTCGCTTGACGCTGCTG
- binding signal [1]: 5.62 z-score
- binding signal (GST-Hu-p50): 4.03 z-score

Sequence: CCGATTAACATCAGGAATAACCCTGATGTTAATCGGGTCTTGATTCGCTTGACGCTGCTG
- binding signal [1]: 1.44 z-score
- binding signal (GST-Hu-p50): 3.24 z-score

Sequence: CCGATTAACATCAGGCGAGTCCCTGATGTTAATCGGGTCTTGATTCGCTTGACGCTGCTG
- binding signal [1]: 2.72 z-score
- binding signal (GST-Hu-p50): 2.61 z-score

Sequence: CCGATTAACATCAGGGAACTTTATGATGTTAATCGGGTCTTGATTCGCTTGACGCTGCTG
- binding signal [1]: 3.6 z-score
- binding signal (GST-Hu-p50): 3.66 z-score

Sequence: CCGATTAACATCAGGGTATTCCATGATGTTAATCGGGTCTTGATTCGCTTGACGCTGCTG
- binding signal [1]: 4.16 z-score
- binding signal (GST-Hu-p50): 4.11 z-score

Sequence: CCGATTAACATCAGAATTCCCGCTGATGTTAATCGGGTCTTGATTCGCTTGACGCTGCTG
- binding signal [1]: 3.89 z-score
- binding signal (GST-Hu-p50): 3.53 z-score

Sequence: CCGATTAACATCACATATTTCCCTGATGTTAATCGGGTCTTGATTCGCTTGACGCTGCTG
- binding signal [1]: 5.42 z-score
- binding signal (GST-Hu-p50): 3.71 z-score

Sequence: CCGATTAACATCAAAATTCCCAATGATGTTAATCGGGTCTTGATTCGCTTGACGCTGCTG
- binding signal [1]: 4.95 z-score
- binding signal (GST-Hu-p50): 4.21 z-score

Sequence: CCGATTAACATCAGGGGAGTACATGATGTTAATCGGGTCTTGATTCGCTTGACGCTGCTG
- binding signal [1]: 3.51 z-score
- binding signal (GST-Hu-p50): 2.47 z-score

Sequence: CCGATTAACATCAGGCCACCCCCTGATGTTAATCGGGTCTTGATTCGCTTGACGCTGCTG
- binding signal [1]: 2.48 z-score
- binding signal (GST-Hu-p50): 3.82 z-score
